Calls of active or inactive are those of the source. Unless noted, the rule behind the calls is not given here.
Legend:
[1] = HepG2 liver cancer cell viability effects, profiling panel, resazurin fluorescence, 24 h, PK04 Diversity Set (AID 1172); details: higher = more signal
[2] = basal S. cerevisiae growth modulation, no modifier, primary screen, OD600, strain BY4716, 24 h, basal condition (AID 1173); details: OD600, 24 h, higher = more signal, called active from +8 up or from −8 down
[3] = MM1S myeloma cell viability, profiling panel, resazurin fluorescence, basal, 24 h, PK04 Diversity Set (AID 1174); details: higher = more signal, called active from +8 up or from −8 down;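 note: MM1S multiple myeloma cell line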
[4] = target: Dihydroorotate dehydrogenase (quinone), mitochondrial (Plasmodium falciparum (isolate 3D7)) (UniProt Q08210); assay: PfDHODH enzyme inhibitors, primary screen, biochemical, C-terminal His tag, absorbance 600 nm (AID 1175); details: DCIP absorbance 600 nm, higher = more signal, called active from +8 up or from −8 down;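 note: recombinant parasite enzyme with a five histidine tag at its C terminus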
Dihydroorotate dehydrogenase (quinone), mitochondrial (Plasmodium falciparum (isolate 3D7)), sequence (Q08210 whole entry, looked up): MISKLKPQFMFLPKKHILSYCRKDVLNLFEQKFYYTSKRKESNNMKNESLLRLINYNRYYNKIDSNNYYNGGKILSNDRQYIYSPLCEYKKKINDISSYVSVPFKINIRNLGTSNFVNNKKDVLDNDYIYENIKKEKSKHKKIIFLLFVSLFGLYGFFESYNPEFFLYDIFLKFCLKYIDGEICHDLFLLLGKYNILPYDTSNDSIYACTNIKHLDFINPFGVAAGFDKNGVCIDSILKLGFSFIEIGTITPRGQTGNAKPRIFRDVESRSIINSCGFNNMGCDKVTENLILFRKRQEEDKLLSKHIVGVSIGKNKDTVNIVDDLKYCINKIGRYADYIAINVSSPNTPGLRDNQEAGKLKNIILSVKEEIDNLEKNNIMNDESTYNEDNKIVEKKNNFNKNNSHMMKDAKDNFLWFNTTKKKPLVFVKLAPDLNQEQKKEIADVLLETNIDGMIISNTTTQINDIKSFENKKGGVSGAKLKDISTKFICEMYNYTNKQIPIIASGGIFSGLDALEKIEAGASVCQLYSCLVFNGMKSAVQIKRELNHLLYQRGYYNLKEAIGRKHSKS

[5] = P. aeruginosa biofilm formation inhibitors, primary screen, strain PAO1, LB-PBS medium, absorbance 600 nm (AID 1176); details: P. aeruginosa PAO1 growth/biofilm, A600, 12 h; higher = more signal
[6] = S. cerevisiae RM11-1a growth modifiers, primary screen, strain RM11-1a, OD600, basal, 24 h (AID 1177); details: OD600, 24 h, higher = more signal, called active from +8 up or from −8 down;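 note: cultures grown under basal conditions with no added stressor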
[7] = E. coli acrAB mutant growth effects, primary screen, E. coli filamentation inducers, strain DRC39, OD650, 24 h (AID 1178); details: higher = more signal, called active from +8 up or from −8 down;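 note: growth measured as culture turbidity by optical density at 650 nm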
[8] = E. coli acrAB mutant growth effects, primary screen, E. coli filamentation inducers, strain DRC39, OD650, 48 h (AID 1179);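 note: screen aims at cell division blockers that make cells filament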; details: E. coli DRC39 delta-acrAB growth, higher = more signal, called active from +8 up or from −8 down
[9] = RPMI8226 myeloma cell viability, profiling panel, resazurin fluorescence, basal, 24 h, PK04 Diversity Set (AID 1180); details: higher = more signal;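 note: RPMI8826 multiple myeloma cell line at 5000 cells per well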
[10] = target: E3 ubiquitin-protein ligase XIAP (Homo sapiens) (UniProt P98170); assay: XIAP binders, primary screen, biophysical, small-molecule microarray, fluorescence 635 nm (AID 1181); details: small-molecule microarray binding, higher = more signal;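 note: score merges 667 nm emission and signal to noise over triplicate slides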
E3 ubiquitin-protein ligase XIAP (Homo sapiens), sequence (P98170 whole entry, looked up): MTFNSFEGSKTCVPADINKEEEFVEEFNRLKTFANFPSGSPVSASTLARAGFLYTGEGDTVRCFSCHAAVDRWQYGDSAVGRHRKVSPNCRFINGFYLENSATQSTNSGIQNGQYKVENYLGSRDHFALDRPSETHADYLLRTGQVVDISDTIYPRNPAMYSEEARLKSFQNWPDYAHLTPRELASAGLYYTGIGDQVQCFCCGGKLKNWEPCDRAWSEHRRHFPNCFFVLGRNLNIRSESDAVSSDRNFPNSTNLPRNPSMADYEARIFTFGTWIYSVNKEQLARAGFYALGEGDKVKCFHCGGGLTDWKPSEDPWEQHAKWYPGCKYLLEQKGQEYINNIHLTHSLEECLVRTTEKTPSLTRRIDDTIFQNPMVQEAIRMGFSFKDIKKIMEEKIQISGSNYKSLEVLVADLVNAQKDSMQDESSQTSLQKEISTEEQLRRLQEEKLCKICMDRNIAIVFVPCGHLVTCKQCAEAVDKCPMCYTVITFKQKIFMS

[11] = test system: XIP peptide (Xip251-270) binding; assay: small-molecule binders of XIP peptide, primary screen, biochemical, small-molecule microarray, fluorescence 635/667 nm, 0.1 µg/mL protein (AID 1182); details: fluorescent protein binding, 635 nm, higher = more signal, called active from +8 up or from −8 down
XIP peptide (Xip251-270) = assay: small-molecule binders of XIP peptide, primary screen, biochemical, small-molecule microarray, fluorescence 635/667 nm, 0.5 µg/mL protein (AID 1183); details: small-molecule microarray binding, fluorescence 635 nm; higher = more signal
[12] = Plasmodium falciparum growth inhibition, primary screen, strain 3D7, DAPI fluorescence, 100 nL (AID 1184);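 note: parasites grown inside human red blood cells in medium with human serum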; details: P. falciparum 3D7 growth, 3 d, higher = more signal
[13] = target: Homeobox protein Hox-A13 (Mus musculus) (UniProt Q62424); assay: inhibitors of HoxA13-DNA binding, primary screen, biochemical, fluorescence polarization, labeled oligonucleotide (AID 1185); details: 15 min, higher = more signal, called active from +8 up or from −8 down
Homeobox protein Hox-A13 (Mus musculus), sequence (Q62424 whole entry, looked up): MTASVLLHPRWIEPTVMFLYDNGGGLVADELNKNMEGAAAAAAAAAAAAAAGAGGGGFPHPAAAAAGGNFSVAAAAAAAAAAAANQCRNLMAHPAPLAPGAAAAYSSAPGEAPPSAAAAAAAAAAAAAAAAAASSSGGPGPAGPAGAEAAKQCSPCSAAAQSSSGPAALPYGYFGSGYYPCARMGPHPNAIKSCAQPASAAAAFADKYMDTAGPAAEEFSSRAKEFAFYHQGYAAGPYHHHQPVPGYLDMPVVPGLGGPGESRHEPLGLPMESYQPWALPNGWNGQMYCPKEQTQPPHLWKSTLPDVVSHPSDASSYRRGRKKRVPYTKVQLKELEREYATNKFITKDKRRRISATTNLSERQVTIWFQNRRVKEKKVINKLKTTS

[14] = inhibitors of hydroxyurea-induced Chk1 phosphorylation, primary screen, imaging, HeLa, phospho-Chk1 antibody, percent positive cells (AID 1186); details: hydroxyurea-induced phospho-Chk1 immunofluorescence imaging, higher = more signal
[15] = inhibitors of hydroxyurea-induced Chk1 phosphorylation, primary screen, imaging, HeLa, phospho-Chk1 nuclear intensity (AID 1187); details: hydroxyurea-induced phospho-Chk1 immunofluorescence imaging, higher = more signal

SMILES	z-score [1]	z-score [2]	z-score [3]	composite z-score [4]	z-score [5]	z-score [6]	z-score [7]	z-score [8]	z-score [9]	composite z-score [10]	composite z-score [11]	composite z-score (XIP peptide (Xip251-270))	z-score [12]	z-score [13]	z-score [14]	z-score [15]
COc1ccc(C(O)C2C=CC3C(=O)N(Cc4ccccc4)C(=O)C3N2n2cnnc2)cc1OCc1ccccc1 (stereo not drawn)	-0.299	0.278 (inactive)	0.708 (inactive)	-0.265 (inactive)	1.13 (inactive)	-0.271 (inactive)	1.31 (inactive)	-0.48 (inactive)	0.329	0.035	0.442 (inactive)	0.159	-0.951	-2.23 (inactive)	-0.537 (inactive)	-0.462 (inactive)
O=C(NC1CC1)[C@@H]1c2ccccc2C(=O)N(Cc2ccccc2Cl)[C@H]1c1ccc(CO)cc1	0.382	-2.09 (inactive)	-0.0621 (inactive)	-1.36 (inactive)	0.994 (inactive)	-2.66 (inactive)	1.28 (inactive)	1.49 (inactive)	0.69	0.0297	0.628 (inactive)	0.119	-0.46	-2.23 (inactive)	-0.825 (inactive)	-1.13 (inactive)
COc1ccc(/C=C/C=O)cc1	-0.316	-3.59 (inactive)	-0.998 (inactive)	-0.291 (inactive)	0.0061 (inactive)	0.313 (inactive)	0.154 (inactive)	0.0154 (inactive)	-0.495	0.128	-0.338 (inactive)	0.185	1.01	0.0055 (inactive)	0.0257 (inactive)	0.0335 (inactive)
COC(=O)[C@@]1(Cc2ccc(OC)cc2)[C@H]2c3cc(C(=O)N(C)C)n(C)c3C[C@H]2CN1C(=O)c1ccccc1	-0.105	1.3 (inactive)	-2.26 (inactive)	-0.342 (inactive)	0.976 (inactive)	0.241 (inactive)	-0.372 (inactive)	-1.28 (inactive)	-2.45	0.0279	-0.0515 (inactive)	0.764	-1.4	-3.49 (inactive)	-0.0095 (inactive)	0.0799 (inactive)
CC1(C)[C@@H]2CC(C(O)C3C=CC4C(=O)N(c5ccccc5)C(=O)C4N3Nc3ccc([N+](=O)[O-])cc3)=C[C@H]1C2 (stereo partly drawn)	-0.128	0.318 (inactive)	0.218 (inactive)	0.634 (inactive)	1.07 (inactive)	0.08 (inactive)	-0.982 (inactive)	-0.512 (inactive)	0.0954	-0.141	0.19 (inactive)	0.797	-0.545	-2.94 (inactive)	0.0793 (inactive)	-0.261 (inactive)
C=CC[C@]1(C(=O)NCc2ccccc2)N=C(c2ccc(OCCCO)cc2)O[C@H]1c1ccccc1N=[N+]=[N-]	-0.0155	-0.737 (inactive)	-1.93 (inactive)	1.52 (inactive)	1.39 (inactive)	0.599 (inactive)	0.498 (inactive)	-0.822 (inactive)	-1.31	0.0623	0.525 (inactive)	0.699	-2.18	-1.87 (inactive)	-0.22 (inactive)	0.148 (inactive)
COCCOC(=O)N1C(=O)[C@@]2(c3cc(C#CCCO)ccc31)[C@H](C(=O)N1CCCCCCC1)[C@H]1C(=O)O[C@H](c3ccccc3)[C@H](c3ccccc3)N1[C@@H]2c1ccc(OCCO)cc1	0.902	0.849 (inactive)	0.368 (inactive)	0.047 (inactive)	1.56 (inactive)	2.32 (inactive)	-0.0574 (inactive)	0.215 (inactive)	-2.44	1.06	1.29 (inactive)	0.666	-1.5	-11 (active)	-0.201 (inactive)	0.0919 (inactive)
C=CCC(OC(C)=O)[C@@H]1[C@@H](N(Cc2ccc(-c3ccccc3)cc2)C(=O)c2ccc(-c3ccccc3)cc2)c2cc(OCCCO)ccc2N1C(=O)Cc1ccc2ccccc2c1 (stereo partly drawn)	0.289	0.274 (inactive)	0.7 (inactive)	-0.0366 (inactive)	0.526 (inactive)	-0.357 (inactive)	-0.433 (inactive)	-0.5 (inactive)	0.465	0.225	-0.313 (inactive)	-0.241	0.799	-1.05 (inactive)	0.321 (inactive)	0.392 (inactive)
COC(=O)C(CC#Cc1ccc2c(c1)[C@]1(C(=O)N2)[C@H](c2ccc(OCCO)cc2)N2[C@H](c3ccccc3)[C@H](c3ccccc3)OC(=O)[C@H]2[C@@H]1C(=O)N1CCc2cc(OC)c(OC)cc2C1)C(=O)OC	0.399	2.53 (inactive)	0.164 (inactive)	-4.19 (inactive)	3.7 (inactive)	2.97 (inactive)	0.242 (inactive)	-0.182 (inactive)	-0.368	-0.227	0.0734 (inactive)	0.78	-2	-1.29 (inactive)	0.192 (inactive)	0.492 (inactive)
COC(=O)[C@H](Cc1ccccc1)N1CC2=C[C@@H](C3CC3)n3c(=O)n(C)c(=O)n3[C@H]2[C@@H]1[C@@H](O)Cc1ccccc1	-0.0568	-1.18 (inactive)	-1.07 (inactive)	-0.174 (inactive)	0.0937 (inactive)	-0.143 (inactive)	-0.172 (inactive)	-0.228 (inactive)	0.358	-0.142	0.475 (inactive)	0.259	-0.863	-7.37 (inactive)	0.183 (inactive)	1.5 (inactive)
COC(=O)[C@@]1(Cc2ccc(F)cc2)[C@H]2c3cc(C(=O)N(C)C)n(Cc4ccccc4)c3C[C@H]2CN1C(=O)c1ccccc1	-1.49	1.98 (inactive)	-0.946 (inactive)	0.151 (inactive)	0.976 (inactive)	1.61 (inactive)	-0.342 (inactive)	0.232 (inactive)	-2.86	-0.2	0.578 (inactive)	0.766	-1.41	-3.11 (inactive)	1.33 (inactive)	1.2 (inactive)
C=CCN1C(=O)[C@]2(O[C@H](CCn3cc([C@H](O)c4ccccc4)nn3)[C@@H]([Si](C)(C)c3ccc(OC)cc3)[C@@H]2C)c2ccccc21	-1.25	-0.242 (inactive)	-1.68 (inactive)	-0.591 (inactive)	1.29 (inactive)	0.507 (inactive)	0.617 (inactive)	0.169 (inactive)	-1.69	-0.104	0.507 (inactive)	-0.579	-1.69	-5.68 (inactive)	-0.831 (inactive)	-0.475 (inactive)
C=CCNC(=O)[C@@H]1[C@H]2C(=O)O[C@H](c3ccccc3)[C@H](c3ccccc3)N2[C@H](c2ccc(O)cc2)[C@@]12C(=O)N(C(=O)OCCOC)c1ccc(C#CCNC(N)=O)cc12	-0.0359	0.0215 (inactive)	-0.0272 (inactive)	-1.74 (inactive)	0.318 (inactive)	-0.586 (inactive)	0.916 (inactive)	1.39 (inactive)	0.302	-0.17	0.963 (inactive)	0.787	0.251	-2.11 (inactive)	-0.26 (inactive)	-0.436 (inactive)
CCCCCCc1nc(-c2cc(C)c(OC)c(C)c2)cc2c1[Si](C(C)C)(C(C)C)OC2	-0.206	-1.09 (inactive)	0.401 (inactive)	-3.17 (inactive)	-0.747 (inactive)	-0.493 (inactive)	0.615 (inactive)	0.641 (inactive)	-0.11	0.0537	-0.267 (inactive)	-0.191	-2.34	-0.772 (inactive)	-0.157 (inactive)	-0.188 (inactive)
CC(C)N1C(=O)c2ccccc2[C@](C)(C(=O)NCCN2CCOCC2)[C@@H]1c1ccc(CO)cc1	0.0412	0.567 (inactive)	-0.139 (inactive)	1.11 (inactive)	0.484 (inactive)	1.41 (inactive)	-0.0268 (inactive)	-0.582 (inactive)	-0.44	0.126	0.0317 (inactive)	-0.119	0.437	-3.78 (inactive)	-0.155 (inactive)	-0.332 (inactive)
COc1ccc([Si](C)(C)[C@@H]2[C@@H](CC(=O)N3CCC[C@H]3CO)O[C@]3(C(=O)N(c4ccccc4)c4ccccc43)[C@H]2C)cc1	0.733	-1.39 (inactive)	0.315 (inactive)	-1.27 (inactive)	-0.106 (inactive)	-1.2 (inactive)	0.193 (inactive)	0.258 (inactive)	0.729	0.217	-0.152 (inactive)	0.591	-0.831	-5.71 (inactive)	-0.845 (inactive)	-1.31 (inactive)
COc1cccc(-c2cccc(=O)o2)c1	-0.314	-7.29 (inactive)	-0.28 (inactive)	-1.02 (inactive)	0.381 (inactive)	0.346 (inactive)	-0.0605 (inactive)	-0.17 (inactive)	-0.0335	0.488	-0.256 (inactive)	0.688	0.0459	-2.09 (inactive)	0.317 (inactive)	-0.169 (inactive)
CC(C)C[C@@H]1NC(=O)[C@@H]2C[C@H](C(=O)O)[C@H](c3cccc(OCCO)c3)N2C1=O	-0.314	-0.0664 (inactive)	0.254 (inactive)	-1.16 (inactive)	-0.447 (inactive)	-0.747 (inactive)	0.398 (inactive)	-0.263 (inactive)	0.294	-0.059	1.04 (inactive)	0.708	-0.222	-2.76 (inactive)	0.0342 (inactive)	0.153 (inactive)

From PubChem BioAssay
